High-throughput results deposited in PubChem by National Center for Advancing Translational Sciences (NCATS).
PKM2 act = increases activity of human pyruvate kinase M2 | P14618 | purified PKM2, Kinase-Glo ATP luminescence, activation; response scale: 0% is enzyme alone, no compound | Potency, µM (highest dose often 57.5 µM), inactives show top-dose activation, most hits filed as activators | 260,000 compounds, 0.34% hits; further: potency means the concentration at half of the fitted maximal effect; on the % scale 0 is the no-effect control and ±100 the full control effect; nearly all actives have a fitted effect of over 55% in size
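Kinase-Glo luminescence reports ATP generated from ADP (0.1 mM) and PEP (0.5 mM) by purified hPK-M2 after 1 h at room temperature, pH 7.2 imidazole buffer; intermediate enzyme activity allows detecting inhibitors and activators.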
ClpP mod = qHTS Assay for Activators of ClpP | Potency, µM (doses to about 57.5 µM), for inactives: at the top dose activity change, negative = active | purified B. subtilis ClpP, FRET peptide cleavage, 20 min | 340,000 compounds, 1.9% hits; active means well fitted falling curve with a large enough effect; inconclusive means small, poorly fitted or top-dose-only effect; inactive means no such curve, though single readings can be large or run the other way; further: potency means the concentration at half of the fitted maximal effect; the source files actives as falling curves though it sought activators and does not explain the sign; nearly all actives have a fitted effect of over 65% in size
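Purified B. subtilis ClpP, 10 microg/mL final in Tris/HCl pH8 with KCl, BSA, glycerol and Tween-20, cleaved an Abz/nitrotyrosine-quenched decapeptide. Fluorescence (ex 320, em 430) was read at 0 and 20 min at room temperature. Delta was normalized to 5.8 microM ADEP and DMSO/no-enzyme controls.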
IL2 activator = activates IL-2 in a cell-based reporter assay | IL-2 activation reporter assay, cell-based qHTS; stimulated with anti-CD3/CD4/CD28 beads; in transgenic mouse T cells | 360,000 compounds, 0.065% hits | activation, % (series mostly up to about 46 µM); in the data active means activation above about 50%; inconclusive means mostly about 30% to 49%; further: 0% is about no effect
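Unstimulated transgenic mouse T cells, 750 per well, received compound and, after 60 minutes, anti-CD3/anti-CD4 bead plus anti-CD28 stimulation. EGFP and DsRed were quantified after 18 hours.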
NPSR antagonist = antagonists of human neuropeptide S receptor cAMP signaling; Q6W5P4; CHO-NPSR cells, cAMP TR-FRET, antagonist mode; Potency, µM (highest dose often 38.3 µM), for inactives: top-dose activity change, negative = inhibition, hits mostly inhibitors; 220,000 compounds, 1% hits; AID 1461; further: potency means the concentration at half of the fitted maximal effect; on the % scale 0 is the no-effect control and ±100 the full control effect; nearly all actives have a fitted effect of over 50% in size
Numbers without * were called inactive; ! = not active in a repeat; [ ] = dose if it differs, or a comment. Compounds with a hit are over-represented: about 2% of the library has one in this group of screens. Unless noted, the call rests on the fitted dose curve; in most records, active means well fitted curve in the direction sought with a large enough effect; inconclusive means small, poorly fitted or top-dose-only effect, or another doubt; inactive means no such curve, though single readings can be large; an effect the other way counts as inactive or inconclusive.

What do the screens show for `Cc1oc2c(cc(NS(=O)(=O)c3cccs3)c3ccccc32)c1C(=O)OC(C)C`?
PKM2 act: 27%; ClpP mod: 33%; IL2 activator: 1; NPSR antagonist: inconclusive

Results for COC(=O)c1cccc(Cn2cc([N+](=O)[O-])cn2)c1 ?
PKM2 act: 10%; NPSR antagonist: 12%

Results for O=c1oc2ccccc2cc1-c1csc(Cc2nc(-c3ccc(Cl)cc3)cs2)n1 ?
PKM2 act: -6%; ClpP mod: 3%; IL2 activator: -3; NPSR antagonist: -4%[46.1 µM]

How did Cc1ccc(C(=O)NC(C)CCc2ccccc2)cc1S(=O)(=O)N1CCOCC1 (stereo unspecified) do in these assays?
ClpP mod: 28µM*; IL2 activator: 0

How did COc1ccc(-c2noc(CC(=O)N(C)c3cc(Cl)c(OC)cc3OC)n2)cc1 do in these assays?
ClpP mod: 0%

What do the screens show for `COc1ccc(C=O)cc1OC1C=CCCC1` (stereo unspecified)?
ClpP mod: -2%; IL2 activator: 0

Results for COCCCn1c(C)nnc1SCC(=O)Nc1ccc(C(C)=O)cc1 ?
PKM2 act: 0%[11.5 µM]; ClpP mod: -1%; IL2 activator: 1

How did CC(C)N1CCc2c(sc(N)c2C#N)C1 do in these assays?
PKM2 act: -5%; ClpP mod: 25µM*; IL2 activator: 0; NPSR antagonist: 4%[7.67 µM]

Results for N#Cc1c(N)oc(-c2ccc3c(c2)OCO3)c1-c1ccc2c(c1)OCO2 ?
PKM2 act: 5%; ClpP mod: 14µM*; IL2 activator: 0; NPSR antagonist: -17%[46.1 µM]

How did Cc1cc(SCC(=O)NC2(C#N)CCCCC2)nc2c(C)cccc12 do in these assays?
ClpP mod: 32µM*; IL2 activator: -2

How did CCOc1ccc(Nc2oc(-c3ccc(COc4ccccc4C)o3)nc2C#N)cc1 do in these assays?
ClpP mod: 35%

What do the screens show for `Cn1nc(C(=O)Nc2cccc(C(F)(F)F)c2)c2c1-c1ccccc1S(=O)(=O)C2`?
ClpP mod: 0%

Results for Cc1ccc(-n2c(SCC(=O)O)nc3sc4c(c3c2=O)C(C)CCC4)cc1 (stereo unspecified) ?
ClpP mod: -9%; IL2 activator: 0

How did CCOC(=O)c1cccc(COC(=O)c2cccc(-c3nnc(-c4ccccc4)o3)c2)c1 do in these assays?
PKM2 act: 0%; ClpP mod: 32µM*; IL2 activator: 1; NPSR antagonist: -12%

What do the screens show for `O=C(COC(=O)CCC(=O)c1ccc(F)cc1)NCc1ccco1`?
PKM2 act: 12%; ClpP mod: 0%; IL2 activator: 0; NPSR antagonist: -1%

What do the screens show for `COCCNC(=O)Cn1cnc2c(cnn2-c2ccc(OC)cc2)c1=O`?
ClpP mod: -2%; IL2 activator: 0

How did COc1ccc(C(=O)N2CCNC(=O)C2CC(=O)Nc2cccc(Cl)c2Cl)cc1 (stereo unspecified) do in these assays?
PKM2 act: 0%; ClpP mod: 0%; IL2 activator: 2

Results for Cc1ccc(S(=O)(=O)c2nc(-c3ccccc3Cl)oc2N2CCN(C)CC2)cc1 ?
ClpP mod: 0%; IL2 activator: 0

Results for Cc1ccc(S(=O)(=O)N2CCN(c3ccc(C(=O)N4CCOCC4)cc3[N+](=O)[O-])CC2)cc1 ?
PKM2 act: 1%; ClpP mod: 28µM*; IL2 activator: -1; NPSR antagonist: 2%

Results for O=C1CC(=C(c2ccccc2)c2ccccc2)C(=O)N1CCN1CCN(c2cccc(Cl)c2)CC1 ?
PKM2 act: 0%; ClpP mod: 25µM*; IL2 activator: 2; NPSR antagonist: -15%[46.1 µM]

How did CC(OC(=O)Cc1coc2ccc3ccccc3c12)C(=O)Nc1ncc(Cl)cc1Cl (stereo unspecified) do in these assays?
PKM2 act: 8%; ClpP mod: -14%; IL2 activator: -2; NPSR antagonist: 8%

How did C=CCn1c(=N)c(C(=O)NCCCOC)cc2c(=O)n3cc(C)ccc3nc21 do in these assays?
PKM2 act: 0%; ClpP mod: -19%; IL2 activator: 1; NPSR antagonist: -4%[46.1 µM]

How did CC1(C)Cc2cccc(OCC(=O)N3CCN(c4cccc(Cl)c4)CC3)c2O1 do in these assays?
ClpP mod: 25µM*; IL2 activator: -3

What do the screens show for `COC(=O)c1ccc2[nH]c(C)cc(=O)c2c1`?
PKM2 act: 7%; ClpP mod: 28µM*; IL2 activator: -1; NPSR antagonist: -4%[46.1 µM]

How did CCN(CC(=O)Nc1ccccc1C(F)(F)F)C(=O)c1ccc2[nH]c3c(c2c1)CC(C)CC3 (stereo unspecified) do in these assays?
ClpP mod: -8%; IL2 activator: -6

How did FC(F)(F)c1cccc(CNc2ncccc2-c2nc3cc(Cl)ccc3o2)c1 do in these assays?
PKM2 act: -6%; ClpP mod: 32µM*; IL2 activator: 2; NPSR antagonist: -8%[46.1 µM]

How did Cc1cc(C)c(Cn2cnc(-c3ccc([N+](=O)[O-])cc3)c2)c(C)c1 do in these assays?
PKM2 act: inconclusive; ClpP mod: 2%; IL2 activator: -2; NPSR antagonist: inconclusive

How did COc1cc(/C=C(/NC(=O)c2ccccc2)C(=O)N2CCOCC2)c([N+](=O)[O-])cc1OC do in these assays?
PKM2 act: 4%; ClpP mod: -2%; IL2 activator: 3

How did COc1nc(-c2ccccc2)ncc1S(=O)(=O)c1ccccc1 do in these assays?
PKM2 act: 16µM*; ClpP mod: 0%; IL2 activator: -1; NPSR antagonist: -32%

What do the screens show for `O=C(COc1ccc2oc(-c3ccccc3)cc(=O)c2c1)NCc1ccco1`?
PKM2 act: 3%; ClpP mod: 35µM*; IL2 activator: 4; NPSR antagonist: -18%[46.1 µM]

How did Cc1c(N=C2C=CC(=O)c3ccccc32)c(=O)n(-c2ccccc2)n1C do in these assays?
PKM2 act: 14%; IL2 activator: 0; NPSR antagonist: 10µM*

Results for CCOC(=O)CSc1nc2cc(OC)c(OC)cc2cc1C#N ?
ClpP mod: 32µM*

What do the screens show for `Cc1ccc(C2NC(=O)c3c(sc4c3CCN(C)C4)N2)o1` (stereo unspecified)?
PKM2 act: 1%; ClpP mod: 28µM*; IL2 activator: -1; NPSR antagonist: -19%[46.1 µM]

Results for CCC(C)NCC(=O)Nc1ccc(-c2nc3cc(NC(=O)CNC(C)CC)ccc3o2)cc1 (stereo unspecified) ?
PKM2 act: 0%; ClpP mod: 13µM*; IL2 activator: 1; NPSR antagonist: 12%[46.1 µM]

What do the screens show for `CCOc1ccc(NC(=O)/C=C/c2ccccc2)c([N+](=O)[O-])c1`?
PKM2 act: -13%; ClpP mod: -1%; IL2 activator: 3; NPSR antagonist: -7%[46.1 µM]

Results for O=C(Nc1cccc2ccccc12)N1CC=CCC1 ?
PKM2 act: 4%; ClpP mod: 28µM*; IL2 activator: 2; NPSR antagonist: -8%[46.1 µM]

What do the screens show for `CCc1nnc(NC(=O)c2cc(C)oc2C)s1`?
PKM2 act: 6%; ClpP mod: -1%; IL2 activator: -2

Results for CCOc1ccc(Oc2c(C)oc3cc(O)ccc3c2=O)cc1 ?
PKM2 act: -1%; IL2 activator: -2; NPSR antagonist: 15%
